{
  "source": "PubChem BioAssay (Tox21)",
  "note": "Results filed as inconclusive are left out. Where a call stands in place of a potency, no number is given. Active and inactive are the calls of the source. The call rests on the fitted dose curve; in most records, active means well fitted cell-killing curve with a large enough effect in the repeat runs; inconclusive means weak or mixed curves, or effect the other way; inactive means no such curve, though single readings can be large or run the other way. Potency means the concentration at half of the fitted maximal effect.",
  "data": [
    {"assay": "qHTS assay to identify small molecule agonists of the estrogen receptor alpha (ER-alpha) signaling pathway in the presence of an antagonist - cell viability counter screen (AID 1259386);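 further: cells exposed to compounds for 22 h at 37 °C before the viability read; nearly all actives have a fitted effect of over 30% in size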", "settings": "VM7Luc4E2 viability, CellTiter-Fluor fluorescence, 22 h; series mostly up to 92.4 µM", "from_the_text": "National Center for Advancing Translational Sciences [NCATS]\nNIH Chemical Genomics Center [NCGC]\nU.S. Environmental Protection Agency [EPA]\nNational Institutes of Environmental Health Sciences [NIEHS]\nNational Toxicology Program [NTP]\nU.S. Food and Drug Administration [FDA]\nEstrogen receptor (ER), a member of nuclear hormone receptor plays an important role in development, metabolic homeostasis and reproduction. Two subtypes of ER, ER-alpha and ER-beta, have similar expression patterns with some uniqueness in both types. Endocrine disrupting chemicals (EDCs) and their interactions with steroid hormone receptors like ER causes disruption of normal endocrine function. Therefore, it is important to understand the effect of environmental chemicals in ER signaling pathway. For identifying ER agonists, VM7Luc4E2 cell line has been used in the current assay.\nVM7Luc4E2 cell line (provided by Denison MS, University of California) endogenously expresses full-length ER-alpha and is stably transfected with a plasmid containing four estrogen responsive elements (ERE) upstream of a luciferase reporter gene. This current screening for measuring luciferase reporter gene activity using VM7Luc4E2 cells against Tox21 10K library collection is a confirmation study on agonist mode screening in presence of ER-antagonist (ICI-182,780) at 10.0nM final concentration. The cytotoxicity of the compounds was tested in parallel by measuring the cell viability using CellTiter-Fluor assay system (Promega, Madison, WI) in the same wells.\nTox21 Assay Protocol Summary:\nVM7Luc4E2 cells were cultured in phenol red free assay medium containing 10% charcoal stripped FBS for 5 days prior to the assay. The cells were dispensed at 4,000 cells in 4uL of assay medium per well into white wall/solid-bottom 1536-well plates (Corning Life Sciences, Corning, NY) using a Multidrop Combi (Thermo Fisher Scientific Inc., Waltham, MA) dispenser. After the assay plates were incubated at 37C and 5% CO2 for 24hr, 1uL of 10.0nM (final concentration) ICI-182,780 or assay buffer was added using two separate tips of Flying Reagent Dispenser (FRD, Aurora Discovery, San Diego, CA). Then 23nL of compounds dissolved in DMSO at 15 concentrations and positive controls or DMSO only was transferred to the assay plates by a Pintool station (Wako, San Diego, CA). The assay plates were incubated at 37C and 5% CO2 for 22hr. After 21hr incubation at 37C, 1uL/well CellTiter-Fluor reagent (Promega Corporation, Madison, WI) was added to each well using FRD and after 1hr incubation at 37C and 5% CO2, the fluorescence signal was measured on ViewLux plate reader (PerkinElmer, Shelton, CT).", "values": [
      {"smiles": "CCNc1nc(N)nc(Cl)n1", "Potency": "inactive"},
      {"smiles": "CC(=O)c1ccc[nH]1", "Potency": "inactive"},
      {"smiles": "O=C(O)CCC(=O)c1ccc(-c2ccccc2)cc1", "Potency": "inactive"},
      {"smiles": "CC(=O)C(C)=O", "Potency": "inactive"},
      {"smiles": "Nc1ccn([C@H]2CS[C@@H](CO)O2)c(=O)n1", "Potency": "inactive"},
      {"smiles": "C/C(C=O)=C\\c1ccccc1", "Potency": "inactive"},
      {"smiles": "O=C(c1ccccc1)c1ccc(O)cc1", "Potency": "inactive"},
      {"smiles": "Cc1ccc(N(CC2=NCCN2)c2cccc(O)c2)cc1", "Potency": "inactive"},
      {"smiles": "C=Cc1ccc(OC(C)=O)cc1", "Potency": "inactive"},
      {"smiles": "Nc1ccc(N=Nc2ccc(N)cc2)cc1", "Potency": "24.3 µM (active)"},
      {"smiles": "NC(=O)CCCCC(N)=O", "Potency": "inactive"},
      {"smiles": "SCCc1cnccn1", "Potency": "inactive"},
      {"smiles": "CCN(CC)C(=O)/C(C#N)=C/c1cc(O)c(O)c([N+](=O)[O-])c1", "Potency": "26.6 µM (active)"},
      {"smiles": "CCC(C)(C)C(=O)O", "Potency": "inactive"},
      {"smiles": "C=CCOC(=O)COCCC(C)C", "Potency": "inactive"},
      {"smiles": "O=CNNC=O", "Potency": "inactive"},
      {"smiles": "CC(C)(C)NCC(O)COc1cccc2c1C[C@H](O)[C@H](O)C2", "note": "(stereo not given in full)", "Potency": "inactive"},
      {"smiles": "CCN(CC)c1cccc(O)c1", "Potency": "inactive"},
      {"smiles": "CC1CCCC(=O)C1=O", "note": "(stereo not given)", "Potency": "inactive"},
      {"smiles": "CCN(CC)CCOC(=O)C(c1ccccc1)c1ccccc1", "Potency": "inactive"},
      {"smiles": "O=C(O)c1cccc(Oc2ccccc2)c1", "Potency": "inactive"},
      {"smiles": "O=[N+]([O-])C1(Br)COCOC1", "Potency": "inactive"},
      {"smiles": "CC(C)(C(=O)c1cccnc1)c1cccnc1", "Potency": "inactive"},
      {"smiles": "CC(C)(C)CCCCCCOC(=O)c1ccccc1C(=O)OCCCCCCC(C)(C)C", "Potency": "inactive"},
      {"smiles": "COc1cc(OC)c2ccc(=O)oc2c1", "Potency": "inactive"},
      {"smiles": "CC(C)(C)C1(CCc2ccc(Cl)cc2)CO1", "note": "(stereo not given)", "Potency": "inactive"},
      {"smiles": "CCCCCCCC/C=C\\CCCCCCCC(=O)OCCO", "Potency": "inactive"},
      {"smiles": "COc1cc(NS(=O)(=O)c2ccc(N)cc2)nc(C)n1", "Potency": "inactive"},
      {"smiles": "O=C(NC(Cc1cc(=O)[nH]c2ccccc12)C(=O)O)c1ccc(Cl)cc1", "note": "(stereo not given)", "Potency": "inactive"},
      {"smiles": "O=c1[nH][nH]c(=O)c2cc([N+](=O)[O-])ccc12", "Potency": "inactive"},
      {"smiles": "Cc1c(C2(c3cc(Br)c(O)c(Br)c3C)OS(=O)(=O)c3ccccc32)cc(Br)c(O)c1Br", "Potency": "13.3 µM (active)"},
      {"smiles": "CNc1c2c(nn1C)CCCC2", "Potency": "inactive"},
      {"smiles": "CC(CO)(CO)C(=O)O", "Potency": "inactive"},
      {"smiles": "O=C(O)c1ccc(O)cc1O", "Potency": "inactive"},
      {"smiles": "ClC1=C(Cl)C1(Cl)Cl", "Potency": "inactive"},
      {"smiles": "Cc1ccc(Nc2c(F)cccc2Cl)c(CC(=O)O)c1", "Potency": "inactive"},
      {"smiles": "CC1CCc2nccnc21", "note": "(stereo not given)", "Potency": "inactive"},
      {"smiles": "Nc1nc(-c2ccc([N+](=O)[O-])cc2)cs1", "Potency": "inactive"},
      {"smiles": "O=P(O)(O)Oc1ccccc1", "Potency": "inactive"},
      {"smiles": "CCCCCCCCCCCSCC(=O)O", "Potency": "inactive"}
    ]}
  ]
}
